The text below walks through data of PubChem BioAssay (EPA / NIEHS).

Records with an inconclusive call do not appear. Active and inactive are the calls of the source. How the source made its calls, unless noted: active means hit-call score of the fitted dose curve at least 0.9, where 1 is the maximum; inactive means score below 0.9.

Experiment [1] in a line: ATG_PBREM_CIS: Attagene CIS-FACTORIAL HepG2 Assay for human Phenobarbital-responsive Enhancer Module (PBREM) (AID 2282955). Conditions: HepG2 PBREM cis-reporter, Attagene multiplexed transcription; actives raise or lower the signal. The method in brief:
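HepG2 cells transiently transfected with multiple cis-regulated reporter transcription units; endogenous factor activity at the PBREM element measured as reporter mRNA 24 h after dosing, via RT-PCR and capillary electrophoresis of fluorescent fragments; bidirectional fitting versus DMSO.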

The target of experiment [2] is Paired box protein Pax-6 (Homo sapiens) (UniProt P26367). The experiment is described as follows: ATG_Pax6_CIS: Attagene CIS-FACTORIAL HepG2 Assay for human Paired Box 6 (PAX6) (AID 2282956). As to conditions: HepG2 CIS-FACTORIAL PAX6 reporter transcription, RNA readout; actives raise or lower the signal. The method in brief: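 Read-out is reporter transcript level, measured by RT-PCR with fluorescent primer extension and capillary electrophoresis after 24 h dosing of transfected HepG2 cells. Activity in either direction fitted relative to DMSO control.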
Paired box protein Pax-6 (Homo sapiens), sequence (P26367 whole entry, looked up): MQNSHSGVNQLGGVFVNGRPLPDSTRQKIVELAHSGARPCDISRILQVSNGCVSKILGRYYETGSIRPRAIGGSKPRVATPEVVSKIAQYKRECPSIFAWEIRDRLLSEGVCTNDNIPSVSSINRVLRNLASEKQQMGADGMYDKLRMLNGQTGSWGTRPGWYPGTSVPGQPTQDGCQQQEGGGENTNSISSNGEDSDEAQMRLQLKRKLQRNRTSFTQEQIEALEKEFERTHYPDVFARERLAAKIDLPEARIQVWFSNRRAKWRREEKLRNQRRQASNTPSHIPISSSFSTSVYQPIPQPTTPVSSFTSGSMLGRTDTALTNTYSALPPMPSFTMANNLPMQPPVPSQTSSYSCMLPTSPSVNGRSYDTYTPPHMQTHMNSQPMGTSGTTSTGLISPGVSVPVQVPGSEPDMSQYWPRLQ

Experiment [3] can be described thus: ATG_PXRE_CIS: Attagene CIS-FACTORIAL HepG2 Assay for human Pregnane X Receptor Element (PXRE) (AID 2282957). As to conditions: HepG2 Attagene CIS-FACTORIAL PXRE reporter, mRNA; actives raise or lower the signal. The method in brief: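 Endogenous transcription factor activity in HepG2 was gauged through induction of reporter mRNA driven by a cis-regulating promoter element, sampled 24 h post-treatment. Activity was fitted in both directions against DMSO negative control.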

Experiment [4] is described as follows: ATG_RORE_CIS: Attagene CIS-FACTORIAL HepG2 Assay for human RAR-related Orphan Receptor Element (RORE) (AID 2282959). As to conditions: HepG2 Attagene cis-factorial RORE reporter, mRNA; actives raise or lower the signal. The method in brief: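 HepG2 cells transiently transfected with multiple cis-element reporter transcription units, exposed to chemical for 24 h. Reporter mRNA quantified by RT-PCR, 6-FAM primer-extension labeling, HpaI digestion and capillary electrophoresis; bidirectional fit versus DMSO baseline.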

Experiment [5] can be described thus: ATG_Sox_CIS: Attagene CIS-FACTORIAL HepG2 Assay for human SRY-box transcription factor (SOX) (AID 2282960). Conditions: HepG2 Attagene cis-factorial SOX reporter, mRNA; actives raise or lower the signal. A digest of the protocol:
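HepG2 cells transiently transfected with cis-element-driven multiple reporter transcription units, dosed 24 h; reporter mRNA measured by RT-PCR, FAM labelling, HpaI digestion and capillary electrophoresis. Bidirectional fit versus DMSO baseline.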

The target of experiment [6] is Transcription factor Sp1 (Homo sapiens) (UniProt P08047). The experiment is described as follows: ATG_Sp1_CIS: Attagene CIS-FACTORIAL HepG2 Assay for human Specificity Protein 1 (Sp1) (AID 2282961). Conditions: HepG2 Sp1 cis-reporter transcription, actives raise or lower the signal. A digest of the protocol:
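HepG2 cells transiently transfected with multiple reporter transcription units driven by cis-regulatory elements; Sp1-responsive reporter mRNA measured 24 h after dosing by RT-PCR and capillary electrophoresis fluorescence, fitted bidirectionally against DMSO baseline.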

Experiment [7] in a line: ATG_SREBP_CIS: Attagene CIS-FACTORIAL HepG2 Assay for human Sterol Regulatory Element Binding (SREBP) (AID 2282962). As to conditions: HepG2 Attagene cis-factorial SREBP reporter, mRNA; actives raise or lower the signal. The method in brief: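 Endogenous SREBP activity read as cis-element-driven reporter transcript in transiently transfected HepG2, 24 h post-dosing; quantified via RT-PCR plus capillary electrophoresis of fluorescent fragments. Gain or loss of signal fitted relative to DMSO baseline.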

Experiment [8] addresses Signal transducer and activator of transcription 3 (Homo sapiens) (UniProt P40763). The experiment is described as follows: ATG_STAT3_CIS: Attagene CIS-FACTORIAL HepG2 Assay for human Signal Transducer and Activator of Transcription 3 (STAT3) (AID 2282963). As to conditions: HepG2, Attagene cis-factorial STAT3 reporter transcription; actives raise or lower the signal. The method in brief:
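Readout is reporter transcript quantified by RT-PCR and capillary electrophoresis, with 6-FAM primer extension and HpaI digestion. Total RNA is taken 24 h after dosing transiently transfected HepG2 carrying cis-regulated reporter units. Bidirectional fit against DMSO.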

A short description of experiment [9]: ATG_TA_CIS: Attagene CIS-FACTORIAL HepG2 Assay for human TA Basal Promoter (AID 2282964). As to conditions: HepG2 Attagene CIS-factorial TA basal promoter reporter; actives raise or lower the signal. The method in brief:
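Read-out: fluorescent reporter-transcript fragments resolved by capillary electrophoresis after RT-PCR and HpaI digestion. Source: HepG2 cells carrying transiently transfected multi-reporter cis constructs, treated 24 h. Endpoint fitted bidirectionally relative to DMSO.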

A short description of experiment [10]: ATG_TCF_b_cat_CIS: Attagene CIS-FACTORIAL HepG2 Assay for human T-Cell-Factor with beta-catenin (TCF/b-cat) (AID 2282965). Conditions: HepG2 TCF/beta-catenin cis-reporter transcription, actives raise or lower the signal. A digest of the protocol:
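Measured: reporter mRNA in HepG2 transiently transfected with cis-promoter reporter units, 24 h after chemical addition. Fitting was bidirectional, DMSO as negative control.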

The nature of experiment [11]: ATG_TAL_CIS: Attagene CIS-FACTORIAL HepG2 Assay for human TAL Basal Promoter (AID 2282966).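 Further: background control endpoint measuring basal TAL promoter reporter mRNA not a specific factor.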 Conditions: HepG2 Attagene cis-factorial TAL promoter reporter; actives raise or lower the signal. A digest of the protocol: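 Endogenous transcription-factor activity is sensed in HepG2 cells through transfected cis-promoter reporter constructs. After 24 h dosing, reporter transcripts are quantified by RT-PCR and capillary electrophoresis. Gain or loss of signal is fitted relative to DMSO.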

The nature of experiment [12]: ATG_TGFb_CIS: Attagene CIS-FACTORIAL HepG2 Assay for human Transforming Growth Factor (TGF) (AID 2282967). As to conditions: HepG2 Attagene CIS TGFb reporter, mRNA transcription; actives raise or lower the signal. The method in brief: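 Transient MRTU transfection of HepG2 (FuGene 6). Dose 24 h. TriZol RNA, oligo(dT) RT, PCR, 6-FAM primer extension, HpaI cut, CE. Bidirectional fit, DMSO = baseline.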

Experiment [13] can be described thus: ATG_VDRE_CIS: Attagene CIS-FACTORIAL HepG2 Assay for human Vitamin D Receptor Element (VDRE) (AID 2282968). As to conditions: HepG2 VDRE cis-reporter transcription, actives raise or lower the signal. The method in brief: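 Readout is VDRE-driven reporter mRNA reflecting endogenous factor activity in human HepG2 cells, sampled 24 h post-dose. Quantification used labelled RT-PCR products separated by capillary electrophoresis; bidirectional analysis relative to DMSO.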

The target of experiment [14] is Steroid hormone receptor ERR1 (Homo sapiens) (UniProt P11474). The experiment is described as follows: ATG_ERRa_TRANS: Attagene TRANS-FACTORIAL HepG2 Assay for human Estrogen-Related Receptor alpha (ERRa) (AID 2282971; active means hit-call score of the fitted dose curve at least 0.9, where 1 is the maximum). As to conditions: HepG2 Attagene TRANS reporter, ERRa transactivation. The method in brief:
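HepG2 cells were transiently transfected with multiple GAL4-UAS reporter units, then dosed with compound for 24 h. Total RNA was reverse-transcribed, reporter cDNA PCR-amplified and fluorescently labelled, and fragments resolved by capillary electrophoresis; induction was compared with DMSO.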

The target in experiment [15] is X-box-binding protein 1 (Homo sapiens) (UniProt P17861). Put plainly: ATG_Xbp1_CIS: Attagene CIS-FACTORIAL HepG2 Assay for human X-box Binding Protein 1 (XBP1) (AID 2282972). Conditions: HepG2 XBP1 cis-element reporter, Attagene multiplex; actives raise or lower the signal. A digest of the protocol:
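Reporter transcripts were quantified by RT-PCR with fluorescent primer extension and capillary electrophoresis after 24 h chemical exposure. Cells: transiently transfected HepG2 carrying cis-regulated reporter constructs; data fitted bidirectionally relative to DMSO.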

A short description of experiment [16]: ATG_M_19_TRANS: Attagene TRANS-FACTORIAL HepG2 Assay for M19 Transcription Factor (Internal Marker) (AID 2282974; active means hit-call score of the fitted dose curve at least 0.9, where 1 is the maximum). Conditions: HepG2 Attagene TRANS-FACTORIAL M19 internal marker reporter. The method in brief: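 HepG2 cells transiently transfected with multiple GAL4-UAS reporter transcription units were exposed to chemicals for 24 h. Reporter mRNA was read by RT-PCR, 6-FAM primer extension, HpaI digestion and capillary electrophoresis; gain of signal fitted relative to DMSO.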

Experiment [17] deals with Nuclear receptor subfamily 1 group I member 3 (Homo sapiens) (UniProt Q14994). Put plainly: ATG_CAR_TRANS: Attagene TRANS-FACTORIAL HepG2 Assay for human Constitutive Androstane Receptor (CAR) (AID 2282969; active means hit-call score of the fitted dose curve at least 0.9, where 1 is the maximum;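 further: activators raise reporter mRNA above DMSO so AC50 marks induction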). Conditions: HepG2 Attagene TRANS-FACTORIAL CAR reporter. A digest of the protocol:
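Signal is reporter mRNA induction relative to DMSO, measured 24 h after dosing by RT-PCR with fluorescent primer extension and capillary electrophoresis. Human HepG2 liver cells carried transiently transfected chimeric NR-Gal4/GAL4-UAS reporter constructs.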

The target in experiment [18] is Estrogen receptor (Homo sapiens) (UniProt P03372). Put plainly: ATG_ERa_TRANS: Attagene TRANS-FACTORIAL HepG2 Assay for human Estrogen Receptor alpha (ERa) (AID 2282970; active means hit-call score of the fitted dose curve at least 0.9, where 1 is the maximum). As to conditions: HepG2 Attagene TRANS ERa GAL4 reporter, mRNA. A digest of the protocol: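 Transfected HepG2 cells carrying GAL4-UAS-driven reporter units were dosed for 24 hours. Total RNA was reverse-transcribed, reporter sequences PCR-amplified, FAM-labelled, HpaI-digested and resolved by capillary electrophoresis. Increases over DMSO control defined activity.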
Estrogen receptor (Homo sapiens), sequence (P03372 whole entry, looked up, the tested form may be a part): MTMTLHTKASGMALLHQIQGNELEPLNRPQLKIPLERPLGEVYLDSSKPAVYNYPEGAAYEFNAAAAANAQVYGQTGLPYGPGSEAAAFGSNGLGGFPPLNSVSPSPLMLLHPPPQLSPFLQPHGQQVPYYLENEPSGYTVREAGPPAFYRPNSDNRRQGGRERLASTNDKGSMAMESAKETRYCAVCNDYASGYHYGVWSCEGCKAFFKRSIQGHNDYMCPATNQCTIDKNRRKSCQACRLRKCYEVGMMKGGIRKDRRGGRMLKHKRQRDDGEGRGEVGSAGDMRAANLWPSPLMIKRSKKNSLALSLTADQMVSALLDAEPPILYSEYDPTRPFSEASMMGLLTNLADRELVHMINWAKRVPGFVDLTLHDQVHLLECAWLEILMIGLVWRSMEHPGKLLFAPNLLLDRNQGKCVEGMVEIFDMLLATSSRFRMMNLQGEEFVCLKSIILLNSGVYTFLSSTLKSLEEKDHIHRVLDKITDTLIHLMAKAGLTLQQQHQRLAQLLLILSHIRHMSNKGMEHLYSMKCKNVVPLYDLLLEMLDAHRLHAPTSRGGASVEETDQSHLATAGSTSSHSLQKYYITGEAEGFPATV

Experiment [19] is described as follows: ATG_GAL4_TRANS: Attagene TRANS-FACTORIAL HepG2 Assay for GAL4 (Internal Marker) (AID 2282976; active means hit-call score of the fitted dose curve at least 0.9, where 1 is the maximum). As to conditions: HepG2 Attagene TRANS GAL4 internal marker reporter. The method in brief:
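Fluorescence from capillary electrophoresis of labelled RT-PCR products quantifies reporter mRNA induction after 24 h dosing of HepG2 cells carrying transfected GAL4-UAS reporter transcription units. Vehicle DMSO serves as baseline.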

Signal transducer and activator of transcription 3 (Homo sapiens), sequence (P40763 whole entry, looked up): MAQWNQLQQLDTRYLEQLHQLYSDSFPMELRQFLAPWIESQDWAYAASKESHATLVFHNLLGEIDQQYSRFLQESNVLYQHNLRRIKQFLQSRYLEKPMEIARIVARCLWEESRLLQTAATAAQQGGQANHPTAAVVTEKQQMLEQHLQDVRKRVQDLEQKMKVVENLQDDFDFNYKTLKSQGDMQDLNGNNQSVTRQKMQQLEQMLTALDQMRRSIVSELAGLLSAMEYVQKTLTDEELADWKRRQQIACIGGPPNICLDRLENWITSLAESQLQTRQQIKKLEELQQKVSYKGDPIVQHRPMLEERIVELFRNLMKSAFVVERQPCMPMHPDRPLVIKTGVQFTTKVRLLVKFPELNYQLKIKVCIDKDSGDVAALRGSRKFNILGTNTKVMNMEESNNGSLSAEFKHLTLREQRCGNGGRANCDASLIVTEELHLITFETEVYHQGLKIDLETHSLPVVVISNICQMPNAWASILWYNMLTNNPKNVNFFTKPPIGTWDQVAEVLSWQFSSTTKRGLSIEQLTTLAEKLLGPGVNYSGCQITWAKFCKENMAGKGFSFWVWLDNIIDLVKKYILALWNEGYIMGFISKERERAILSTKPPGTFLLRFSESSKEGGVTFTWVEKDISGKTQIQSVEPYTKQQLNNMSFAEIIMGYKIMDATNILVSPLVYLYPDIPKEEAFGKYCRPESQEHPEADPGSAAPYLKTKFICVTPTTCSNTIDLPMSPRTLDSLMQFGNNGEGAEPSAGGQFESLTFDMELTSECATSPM
Steroid hormone receptor ERR1 (Homo sapiens), sequence (P11474 whole entry, looked up, the tested form may be a part): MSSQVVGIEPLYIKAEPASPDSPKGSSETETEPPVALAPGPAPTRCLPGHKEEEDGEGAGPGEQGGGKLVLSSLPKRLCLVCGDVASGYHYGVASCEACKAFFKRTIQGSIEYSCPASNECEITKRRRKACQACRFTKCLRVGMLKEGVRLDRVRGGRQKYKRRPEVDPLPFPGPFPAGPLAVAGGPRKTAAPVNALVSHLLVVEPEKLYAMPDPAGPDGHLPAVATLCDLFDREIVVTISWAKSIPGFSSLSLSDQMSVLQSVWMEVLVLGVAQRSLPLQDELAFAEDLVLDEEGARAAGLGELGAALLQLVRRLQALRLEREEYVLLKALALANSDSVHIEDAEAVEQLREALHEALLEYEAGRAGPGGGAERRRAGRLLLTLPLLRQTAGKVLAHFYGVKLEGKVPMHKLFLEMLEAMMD
Transcription factor Sp1 (Homo sapiens), sequence (P08047 whole entry, looked up): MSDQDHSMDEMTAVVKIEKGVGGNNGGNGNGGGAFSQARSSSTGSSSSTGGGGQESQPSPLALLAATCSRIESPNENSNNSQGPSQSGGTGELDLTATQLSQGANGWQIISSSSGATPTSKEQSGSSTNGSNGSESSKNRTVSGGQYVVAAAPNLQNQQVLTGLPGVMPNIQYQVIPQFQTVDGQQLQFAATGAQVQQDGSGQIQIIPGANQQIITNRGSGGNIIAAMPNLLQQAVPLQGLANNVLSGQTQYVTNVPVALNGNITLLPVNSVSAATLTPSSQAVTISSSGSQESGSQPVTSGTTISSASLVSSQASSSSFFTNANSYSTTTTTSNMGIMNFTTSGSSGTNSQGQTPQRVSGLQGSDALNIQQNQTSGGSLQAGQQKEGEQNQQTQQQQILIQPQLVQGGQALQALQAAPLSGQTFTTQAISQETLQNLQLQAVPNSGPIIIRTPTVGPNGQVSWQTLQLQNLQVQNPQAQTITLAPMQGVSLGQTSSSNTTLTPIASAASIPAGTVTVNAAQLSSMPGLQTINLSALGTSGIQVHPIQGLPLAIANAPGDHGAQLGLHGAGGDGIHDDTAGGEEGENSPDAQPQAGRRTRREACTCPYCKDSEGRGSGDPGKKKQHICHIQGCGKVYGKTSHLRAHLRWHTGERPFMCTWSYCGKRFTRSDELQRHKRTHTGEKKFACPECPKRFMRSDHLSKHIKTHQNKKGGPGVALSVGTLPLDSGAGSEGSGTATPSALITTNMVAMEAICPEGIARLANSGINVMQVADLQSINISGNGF
X-box-binding protein 1 (Homo sapiens), sequence (P17861 whole entry, looked up): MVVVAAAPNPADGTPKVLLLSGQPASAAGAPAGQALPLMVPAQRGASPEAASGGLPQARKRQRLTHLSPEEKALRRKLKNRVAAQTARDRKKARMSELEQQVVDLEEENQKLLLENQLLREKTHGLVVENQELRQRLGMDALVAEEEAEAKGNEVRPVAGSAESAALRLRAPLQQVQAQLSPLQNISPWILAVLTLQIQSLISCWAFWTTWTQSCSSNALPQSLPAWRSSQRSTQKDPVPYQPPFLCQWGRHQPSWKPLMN
Nuclear receptor subfamily 1 group I member 3 (Homo sapiens), sequence (Q14994 whole entry, looked up, the tested form may be a part): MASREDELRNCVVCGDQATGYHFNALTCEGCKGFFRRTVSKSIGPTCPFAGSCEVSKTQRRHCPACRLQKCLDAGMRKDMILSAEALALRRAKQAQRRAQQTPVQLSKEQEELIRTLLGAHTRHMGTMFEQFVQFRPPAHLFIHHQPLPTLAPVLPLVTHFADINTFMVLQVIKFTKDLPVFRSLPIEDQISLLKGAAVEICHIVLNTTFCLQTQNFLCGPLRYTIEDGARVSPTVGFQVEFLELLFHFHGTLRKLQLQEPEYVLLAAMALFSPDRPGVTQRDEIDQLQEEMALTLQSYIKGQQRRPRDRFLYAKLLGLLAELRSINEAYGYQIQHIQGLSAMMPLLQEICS

As to `NC(=O)Nc1ccccc1`, the result in experiment [1], in experiment [2], in experiment [3], in experiment [4], in experiment [5] and in [6] was inactive. The outcome in experiment [7], in experiment [8], in experiment [9], in [10], in experiment [11] and in [12] was inactive. In addition, the result in experiment [13], in [14], in experiment [15] and in experiment [16] was inactive.
The term AC50 denotes the midpoint of the concentration-response curve, whichever way the signal moves. `Cc1cccc(C(C)(C)C)c1O`: the half-maximal activity concentration (AC50) is 16.8 µM (active) in experiment [1], 4.59 µM (active) in experiment [3] and 19.9 µM (active) in experiment [13]. Moreover, the compound was called inactive in experiment [2], in experiment [4], in experiment [5], in experiment [6], in [7] and in [8]. The compound was classed as inactive in experiment [9], in [10], in [11], in [12], in experiment [17] and in experiment [18]. Besides, the result in [15] was inactive.
For `CC1C(C)(C)C2=C(C(=O)CCC2)C1(C)C` (configuration not stated), the result in experiment [1], in experiment [2], in experiment [4], in experiment [5], in experiment [6] and in [7] was inactive. Also, the outcome in experiment [8], in experiment [9], in experiment [10], in experiment [11], in experiment [12] and in experiment [13] was inactive. The result in experiment [17], in experiment [14] and in experiment [16] was inactive. The results for the AC50 in [3] and in experiment [18] were 6.01 µM (active) and 11.5 µM (active), respectively.
Regarding `CCN1CCCC1=O`, the result in [1], in experiment [2], in experiment [3], in experiment [4], in experiment [5] and in experiment [6] was inactive. In addition, the result in experiment [7], in experiment [8], in experiment [9], in experiment [10], in experiment [11] and in experiment [12] was inactive. Also, the call in experiment [13], in [17] and in [15] was inactive.
As for `CC1=CC(C)C(C=O)CC1` (configuration not stated), the outcome in experiment [1], in [2], in [4], in [5], in experiment [6] and in [7] was inactive. Also, the compound was classed as inactive in experiment [8], in [9], in [10], in experiment [11], in experiment [12] and in [13]. Moreover, the result in experiment [17], in [18], in [14] and in experiment [15] was inactive. Further, in experiment [3], the AC50 is 27.7 µM (active).
On to `CC(C)OC(=O)c1ccccc1`, for which the outcome in [1], in [2], in experiment [3], in experiment [4], in experiment [5] and in experiment [6] was inactive. The outcome in experiment [7], in experiment [8], in experiment [9], in experiment [10], in experiment [11] and in [12] was inactive. Also, the compound was classed as inactive in [13], in [18] and in experiment [15].
With `CCCCC1C(=O)N(c2ccccc2)N(c2ccccc2)C1=O`, the result in experiment [1], in experiment [2], in experiment [4], in [5], in experiment [6] and in [7] was inactive. Besides, the compound was called inactive in experiment [8], in [9], in experiment [10], in experiment [11], in experiment [12] and in [13]. In addition, the call in experiment [17], in experiment [18] and in [19] was inactive. Also, the AC50 in experiment [3] is 1.44 µM (active).
